Assay results: PubChem BioAssay
Calls of active or inactive are those of the source. Unless noted, no rule for the calls is given here.

Legend:
[1] = test system: Wnt5a (protein binding on small-molecule microarray); assay: Wnt5a binders on small-molecule microarray, primary screen, biophysical, 635/667 nm fluorescence (AID 1142); conditions: 635 nm fluorescence, higher = more signal;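 also: fluorescence read at 667 nm with signal to noise per printed feature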
[2] = cell viability in Huh7 cells, primary screen, cytotoxicity control for HCV replication inhibitor project, CellTiter-Glo luminescence, basal, 48 h (AID 1143); conditions: Huh7 HCV replicon, higher = more signal, called active from +8 up or from −8 down;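 also: Huh7 hepatoma cells carrying a hepatitis C replication reporter with no stimulus; test concentration not given here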
[3] = P. aeruginosa biofilm formation inhibitors, primary screen, PAO1 strain, BacTiter-Glo luminescence, LB-PBS (AID 1144); conditions: 12 h, higher = more signal
[4] = CREB reporter modulators without forskolin, primary screen, cell-based, PC12, CRE-LacZ reporter, unstimulated (AID 1145); conditions: no forskolin, luminescence, 4.5 h, higher = more signal, called active from +8 up or from −8 down
[5] = CREB reporter modulators under forskolin, primary screen, cell-based, PC12, CRE-LacZ reporter, forskolin-stimulated (AID 1146); conditions: luminescence, 4.5 h, higher = more signal, called active from +8 up or from −8 down;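 also: PC12 cells with 6xCRE LacZ reporter stimulated by forskolin 10 µM; beta-galactosidase reporter signal reflecting CREB driven transcription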
[6] = molecular target: Streptavidin (Streptomyces avidinii) (UniProt P22629); assay: streptavidin binders on small-molecule microarray, primary screen, artefact control for SMM compound annotation, biophysical, 635/667 nm fluorescence (AID 1147); conditions: streptavidin binding, higher = more signal;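 also: signal reflects streptavidin binding to arrayed compounds as a control protein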
[7] = small-molecule binders of probe aInhba, primary screen, biochemical, small-molecule microarray, 635/667 nm fluorescence (AID 1148); conditions: higher = more signal;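 also: score merges 667nm spot fluorescence with signal-to-noise for antibody binding to printed compounds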
Torsin-1A (Homo sapiens) [8] = molecular target: Torsin-1A (Homo sapiens) (UniProt O14656); assay: torsin A binders from cell lysate, primary screen, small-molecule microarray, wild-type, 635/667 nm (AID 1149); conditions: COS7 hTOR1A-WT lysate, 635 nm fluorescence, higher = more signal
Torsin-1A (Homo sapiens) [9] = molecular target: Torsin-1A (Homo sapiens) (UniProt O14656); assay: small-molecule binders of mutant TOR1A in lysate, primary screen, cell lysate, small-molecule microarray, COS7 lysate, 635/667 nm fluorescence (AID 1150); conditions: COS7 hTOR1A mutant lysate, 635 nm fluorescence, higher = more signal;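 also: score pools 667 nm emission and signal to noise measuring lysate protein binding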
[10] = test system: Sonic hedgehog protein (Shh); assay: small-molecule binders of Shh protein, primary screen, biochemical, small-molecule microarray, 635/667 nm fluorescence (AID 1151); conditions: small-molecule microarray binding, 635 nm fluorescence; higher = more signal;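 also: Shh protein binding to compounds spotted on small-molecule microarray slides; score combines spot fluorescence intensity with signal-to-noise across triplicate slides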

Torsin-1A (Homo sapiens), sequence (O14656 whole entry, looked up): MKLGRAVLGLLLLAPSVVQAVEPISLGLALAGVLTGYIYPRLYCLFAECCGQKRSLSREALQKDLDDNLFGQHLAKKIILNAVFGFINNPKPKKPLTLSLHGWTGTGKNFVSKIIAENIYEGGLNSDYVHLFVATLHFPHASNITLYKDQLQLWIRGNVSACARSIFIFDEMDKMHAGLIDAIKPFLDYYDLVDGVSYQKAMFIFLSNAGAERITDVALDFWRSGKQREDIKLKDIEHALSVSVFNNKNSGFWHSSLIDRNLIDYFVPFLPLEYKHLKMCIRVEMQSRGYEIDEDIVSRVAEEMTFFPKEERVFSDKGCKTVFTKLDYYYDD
Streptavidin (Streptomyces avidinii), sequence (P22629 whole entry, looked up): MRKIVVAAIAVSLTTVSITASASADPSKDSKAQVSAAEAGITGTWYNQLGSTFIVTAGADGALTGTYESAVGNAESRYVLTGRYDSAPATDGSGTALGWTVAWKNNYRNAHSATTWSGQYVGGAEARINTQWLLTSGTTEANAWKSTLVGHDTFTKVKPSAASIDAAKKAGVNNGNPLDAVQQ

SMILES	composite z-score [1]	z-score [2]	z-score [3]	z-score [4]	z-score [5]	composite z-score [6]	composite z-score [7]	composite z-score (Torsin-1A (Homo sapiens) [8])	composite z-score (Torsin-1A (Homo sapiens) [9])	composite z-score [10]
CO[C@H]1O[C@H](CO)[C@@H](OC(=O)CCc2ccccc2)[C@@H]2OC(=O)[C@@H](Cc3ccc4ccccc4c3)C/C=C/C[C@H](Cc3ccc4ccccc4c3)C(=O)O[C@@H]12	0.0032	-2.59 (inactive)	-0.302 (inactive)	-0.151 (inactive)	0.336 (inactive)	-0.452	-0.13	-1.32	1.06	-0.657
COc1ccc(NN2C(C(O)c3ccc(F)cc3)C=CC3C(=O)N(C4CCCCC4)C(=O)C32)cc1 (stereo not given)	0.0942	-0.591 (inactive)	-0.796 (inactive)	1.24 (inactive)	1.08 (inactive)	1.58	0.112	0.638	0.197	0.244
CC[C@@H]1C=C(C(=O)O)[C@H](c2cccc(Cl)c2)N1S(=O)(=O)c1ccc(C)cc1	-0.23	-0.733 (inactive)	1.24 (inactive)	-0.322 (inactive)	-0.166 (inactive)	0.326	-0.0018	1.65	0.314	-0.726
CCOC(=O)C1=C[C@@H](C(C)(C)C)N(S(=O)(=O)c2ccc(C)cc2)[C@H]1c1ccc(OC)cc1	0.474	-4.94 (inactive)	-0.0448 (inactive)	0.238 (inactive)	0.334 (inactive)	1.36	0.0541	0.795	-0.198	0.523
COC(=O)[C@]1(Cc2ccccc2N=[N+]=[N-])N=C(c2ccc(OCCCO)cc2)O[C@@H]1c1ccccc1CN=[N+]=[N-]	0.65	-3.74 (inactive)	-0.923 (inactive)	-0.137 (inactive)	0.0992 (inactive)	0.127	0.122	1.12	0.085	0.754
[N-]=[N+]=NCc1ccccc1[C@H]1OC(c2ccc(OCCCO)cc2)=N[C@@]1(Cc1ccccc1N=[N+]=[N-])C(=O)N1CCOCC1	0.135	-3.35 (inactive)	-0.149 (inactive)	2.61 (inactive)	-0.529 (inactive)	1.24	0.222	0.249	0.488	-1.15
C=C(C(=O)CC[C@H](OC(=O)c1ccccc1-c1ccccc1C(=O)O)c1ccc(OCCO)cc1)C(C)C	0.686	-0.723 (inactive)	-1.22 (inactive)	0.611 (inactive)	1.09 (inactive)	-0.0151	0.0497	1.87	1.5	0.7
C[N+](C)(C)CCCC[C@@H]1NC(=O)[C@H]2C[C@@H](C(=O)O)[C@@H](c3ccc(O)cc3)N2C1=O	0.0425	-0.497 (inactive)	-1.19 (inactive)	0.285 (inactive)	-0.744 (inactive)	-0.206	0.0051	0.049	0.38	1.22
C=CCNC(=O)[C@@H]1[C@H]2C(=O)O[C@H](c3ccccc3)[C@H](c3ccccc3)N2[C@H](c2ccc(OCCO)cc2)[C@@]12C(=O)Nc1ccc(C#CC3=CCCCC3)cc12	0.257	-4.25 (inactive)	-0.188 (inactive)	0.299 (inactive)	-0.0321 (inactive)	1.06	0.0502	0.707	0.531	1.66
COCCOC(=O)N1C(=O)[C@@]2(c3cc(C#CC4(O)CCCCCC4)ccc31)[C@H](C(N)=O)[C@H]1C(=O)O[C@H](c3ccccc3)[C@H](c3ccccc3)N1[C@@H]2c1ccc(OCCO)cc1	0.309	-4.36 (inactive)	-0.295 (inactive)	0.362 (inactive)	0.0846 (inactive)	0.84	0.201	0.838	0.637	1.24
COCCOC(=O)N1C(=O)[C@@]2(c3cc(C#CCC(C(=O)OC)C(=O)OC)ccc31)[C@H](C(=O)N1CCc3cc(OC)c(OC)cc3C1)[C@H]1C(=O)O[C@H](c3ccccc3)[C@H](c3ccccc3)N1[C@@H]2c1ccccc1OCCO	0.725	-3.46 (inactive)	-0.893 (inactive)	-1.14 (inactive)	0.149 (inactive)	0.593	-0.025	0.897	0.949	1.73
O=C1O[C@H](c2ccccc2)[C@H](c2ccccc2)N2[C@H]1[C@@H](C(=O)Nc1nc3ccccc3s1)[C@]1(C(=O)Nc3ccccc31)[C@H]2c1ccccc1OCCO	-0.023	-4.68 (inactive)	-0.804 (inactive)	0.272 (inactive)	0.519 (inactive)	1.25	0.161	0.869	1.11	0.465
COc1ccc(NN2C(C(O)c3ccccc3)C=CC3C(=O)N(C4CCCCC4)C(=O)C32)cc1 (stereo not given)	0.272	-2.44 (inactive)	-1.71 (inactive)	0.127 (inactive)	1.65 (inactive)	0.929	0.19	0.473	0.37	0.871
COc1ccc(C(O)C2C=CC3C(=O)N(c4ccccc4)C(=O)C3N2Nc2ccccc2F)c2ccccc12 (stereo not given)	0.936	-0.225 (inactive)	-1.21 (inactive)	0.629 (inactive)	-0.813 (inactive)	2.38	1.11	0.163	0.273	0.824
